# Reference: PubChem BioAssay (Tox21)
# Values joined by “and” are separate entries in the source; they are usually repeats but may differ in a detail not shown here. Identical values can stand only once. The source holds several records for some structures; these can differ, active in one and inactive in another. Active and inactive are the calls of the source. A call without a number means that no potency is given here. Calls come from the whole dose curve; as a rule, active = well fitted activation curve with a large enough effect in the repeat runs; inconclusive = weak or mixed curves; inactive = flat fitted curve, though single readings scatter.
# Experiment: A CellTox Green Cytotoxicity Assay to monitor cytotoxicity in HEK293 cells - 0 hour (AID 1224869); note: nearly all actives have a fitted effect of over 50% in size
# Settings: CellTox Green fluorescence; series mostly up to 76.8 µM
# Description: National Center for Advancing Translational Sciences [NCATS]
# NIH Chemical Genomics Center [NCGC]
# U.S. Environmental Protection Agency [EPA]
# National Institutes of Environmental Health Sciences [NIEHS]
# National Toxicology Program [NTP]
# Cell-based models are critical for drug discovery. Determining the natural cytotoxic effects resulting from test compounds is an essential research activity. A CellTox Green Cytotoxicity Assay to monitor cytotoxicity in real time of continues cell culture during 40 hours of the compound treatment was used to screen Tox21 10K library compounds in Hek293 cells. CellTox Green Cytotoxicity Assay is a nonlytic, homogeneous, biofluorescent method to measure cytotoxicity in cell culture after experimental manipulation. The assay system uses a proprietary asymmetric cyanine dye that is excluded from viable cells but preferentially stains the dead cell's DNA. […] Viable cells produce no appreciable increases in fluorescence. Therefore, the fluorescence signal produced by the binding interaction with dead cell DNA is proportional to cytotoxicity.
# The mixture of Hek293 cell suspension and reagents were dispensed at 600cells/6 ul/well in 1536-well tissue culture treated black solid bottom plates using a Multidrop dispenser. After the assay plates were incubated at a 37 C/5% CO2 incubator for 5 hours, 23 nL of compounds dissolved in DMSO, positive and negative controls was transferred to the assay plate by a pintool work station. The plates were incubated at 37 C for 40 hours. The fluorescence intensity were measured at 0h, 8h, 16h, 24h, 32h and 40h time points using ViewLux plate reader during compound treatment.
# Potency is the fitted concentration of half-maximal effect.
row,SMILES,Potency
1,CCOC(=O)C(C)Oc1ccc(Oc2cnc3cc(Cl)ccc3n2)cc1 (stereo not given),inactive
2,C[C@]12C=CC(=O)C=C1CC[C@H]1[C@@H]3C[C@@H](O)[C@](O)(C(=O)CO)[C@@]3(C)C[C@H](O)[C@@]12F,inactive
3,COC(=O)C(C)Oc1ccc(Oc2ncc(C(F)(F)F)cc2Cl)cc1 (stereo not given),inactive
4,IC(I)I,inactive
5,CCCCCCC(C)O (stereo not given),inactive
6,CCCCCCCCCCCCCO,inactive
7,O=C(O)c1cc(=O)[nH]c(=O)[nH]1,inactive
8,O=Cc1ccccc1C=O,inactive
9,CCCCCC1C(=O)CCC1CC(=O)OC (stereo not given),inactive
10,CC(=O)O[C@]1(C(C)=O)CC[C@H]2[C@@H]3C=C(Cl)C4=CC(=O)CC[C@]4(C)[C@H]3CC[C@@]21C,inactive
11,CCCN1C=CN(C)C1,inactive
12,Oc1c(Cl)ccc(Cl)c1Cl,inactive
13,O=C(CCCN1CCC(O)(c2ccc(Cl)cc2)CC1)c1ccc(F)cc1,inactive
14,OC[C@H]1O[C@@H]2O[C@H]3[C@H](O)[C@@H](O)[C@@H](O[C@H]4[C@H](O)[C@@H](O)[C@@H](O[C@H]5[C@H](O)[C@@H](O)[C@@H](O[C@H]6[C@H](O)[C@@H](O)[C@@H](O[C@H]7[C@H](O)[C@@H](O)[C@@H](O[C@H]1[C@H](O)[C@H]2O)O[C@@H]7CO)O[C@@H]6CO)O[C@@H]5CO)O[C@@H]4CO)O[C@@H]3CO,inactive
15,CCCCCCCCCCC(CO)CCCCCCCC (stereo not given),inactive
16,c1ccc2ncccc2c1,inactive
17,C=CN1CCCC1=O,inactive
18,C1CN(SSN2CCOCC2)CCO1,inactive
19,Brc1nc2ccccc2s1,inactive
20,CCO[Si](CCCNC(N)=O)(OCC)OCC,inactive

row,SMILES,Potency
1,Cc1ccc(C(C)(C)C)cc1,inactive
2,O=C1OC2(c3ccccc31)c1cc(I)c(O)c(I)c1Oc1c2cc(I)c(O)c1I,15.5 µM (active) [middle of 4 runs]
3,COC(=O)CC(=O)OC,inactive
4,Nc1cc(Cl)c(N)c(Cl)c1,inactive
5,Cc1ccc(C)c(O)c1,inactive
6,NCCS(=O)(=O)O,inactive
7,c1ccc2cc3ccccc3cc2c1,inactive
8,Cc1ccc(N)c([N+](=O)[O-])c1,inactive
9,CC(=O)[C@H]1CC[C@H]2[C@@H]3CC=C4C[C@@H](O)CC[C@]4(C)[C@H]3CC[C@]12C,inactive
10,CCC(Cc1c(I)cc(I)c(N)c1I)C(=O)O (stereo not given),inactive
11,CC/C(=C(/CC)c1ccc(O)cc1)c1ccc(O)cc1,inactive
12,C=CC(C)(O)CCC=C(C)C (stereo not given),inactive
13,Cc1ccc([N+](=O)[O-])c(C)c1,inactive
14,Nc1ccc(N)c(Cl)c1,inactive and 38.9 µM (active)
15,CC1(C)O[C@@H]2C[C@H]3[C@@H]4C[C@H](F)C5=CC(=O)C=C[C@]5(C)[C@@]4(F)[C@@H](O)C[C@]3(C)[C@]2(C(=O)CO)O1,inactive
16,C=CCNCC=C,inactive
17,c1ccc2c(c1)ccc1ncccc12,inactive
18,Clc1ccc(Sc2cc(Cl)c(Cl)cc2Cl)cc1,inactive
19,CN(C)/N=N/c1nc[nH]c1C(N)=O,inactive
20,CC1(C)C(C=C(Cl)Cl)C1C(=O)OCc1cccc(Oc2ccccc2)c1 (stereo not given),inactive
